We go through 35 molecules from the supplement of paper PMC8007513.

Molecules are shown by their SMILES. Where a name gives a salt, the structure may show the parent alone. ± gives the standard error. About 75 (6%) of roughly 1,300 compounds showed an effect of 50% or more. Many of the other results were omitted from the sample, so strong results are more common in it than they were.

This experiment concerns Trichoderma virens ATCC 9645. As to the kind of experiment: growth yield (OD600) relative to untreated control; higher = less growth inhibition. The conditions noted are these: compound concentration: 100 uM. In short, it runs like this: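 Trichoderma virens ATCC 9645 spores from 7-day potato dextrose agar plates were suspended in potato dextrose broth at 15,000 spores ml^−1. Aliquots of 100 μl with library compounds at 100 μM final, with or without a co-applied biocide at 200 ng ml^−1, were grown in 96-well plates at 30 °C. OD600 was read at 40 h and 72 h on a BioTek EL800. Growth is expressed relative to the control without either agent, as means of duplicate screens.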

On to `C[C@H](Cc1cc2c(c(C(N)=O)c1)N(CCCO)CC2)NCCOc1ccccc1OCC(F)(F)F` [Silodosin], for which the growth yield reads like this: (40 h) 105%; (72 h) 100 ± 2.3%.
Taken in the same sequence, the figures for `CN(C)CCOC(c1ccccc1)c1ccccc1` [Diphenhydramine hydrochloride] were 99.9 ± 5.2% and 99.4 ± 3.1%.
On to `O=c1[nH]c(=O)n([C@H]2C[C@H](O)[C@@H](CO)O2)cc1F` [Floxuridine], for which the growth yield was 11.1 ± 3.8% (40 h) and 46.3 ± 9.3% (72 h).
`C/C(=C\C(=O)OCCCCCCCCC(=O)O)C[C@@H]1OC[C@H](C[C@@H]2O[C@H]2[C@@H](C)[C@H](C)O)[C@@H](O)[C@H]1O` [Mupirocin]: the growth yield (40 h) was found to be 6.04 ± 2.9% and the growth yield (72 h) came out at 39.5 ± 8.5%.
For `Cc1cc(=O)oc2cc(O)ccc12` [Hymecromone], the growth yield by setting is: (40 h) 101 ± 0.32%; (72 h) 97.01 ± 0.94%.
Taken in the same sequence, the figures for `CC(COc1ccccc1)NC(C)C(O)c1ccc(O)cc1` (stereo not drawn) [Isoxsuprine hydrochloride] were 101 ± 1.1% and 98.6 ± 2.3%.
Taken in the same sequence, the figures for `CC(C)(C)NC[C@@H](O)COc1cccc2c1CCCC2=O` [(+) -Levobunolol hydrochloride] were 100.2 ± 0.16% and 98.9 ± 0.1%.
In the case of `CCC(=O)OCC(=O)[C@@]1(OC(=O)CC)[C@@H](C)C[C@H]2[C@@H]3CCC4=CC(=O)C=C[C@]4(C)[C@@]3(Cl)[C@@H](O)C[C@@]21C` [Beclomethasone dipropionate], the growth yield came out at 103 ± 7.8% (40 h) and 98.7 ± 3% (72 h).
For `N=C(N)NCc1cccc(I)c1` [Iobenguane sulfate], the growth yield worked out at 105 ± 1.9% (40 h) and 106 ± 1.1% (72 h).
As for `COc1cccc(N(C)C(=S)Oc2ccc3c(c2)CCCC3)n1` [Liranaftate], the growth yield was 0% (40 h) and 0% (72 h).
For `CCCCN(CCCC)CCC(O)c1cc2c(Cl)cc(Cl)cc2c2cc(C(F)(F)F)ccc12` (stereo not given) [Halofantrine hydrochloride], the growth yield runs as follows: (40 h) 25.6 ± 6.2%; (72 h) 95.9%.
For `CCCCOC(=O)c1ccc(O)cc1` [Butylparaben], the growth yield is, setting by setting: (40 h) 46.4 ± 2.2%; (72 h) 49.5 ± 0.84%.
In turn, `CC(C)(C)CC(C)(C)c1ccc(OCCOCC[N+](C)(C)Cc2ccccc2)cc1` [Benzethonium chloride] showed a growth yield (40 h) of 1.75 ± 0.16% and a growth yield (72 h) of 1.78 ± 0.1%.
As for `CC(=O)Oc1cc(C(F)(F)F)ccc1C(=O)O` [Triflusal], the growth yield runs as follows: (40 h) 94.5 ± 2.4%; (72 h) 91.77 ± 0.32%.
In the case of `CCCCC(CC)CN1CN(CC(CC)CCCC)CC(C)(N)C1` (stereo not given) [Hexetidine], the growth yield runs as follows: (40 h) 105 ± 3.2%; (72 h) 118 ± 6.3%.
Consider `N[C@H]1CONC1=O` [(S)-(-)-Cycloserine], for which the growth yield runs as follows: (40 h) 104 ± 3.3%; (72 h) 96.8 ± 3%.
Turning to `COC(=O)C1=C(C)NC(C)=C(C(=O)OCC(C)C)C1c1ccccc1[N+](=O)[O-]` (stereo not given) [Nisoldipine], the growth yield is 25.6 ± 0.48% (40 h) and 23.9 ± 2.3% (72 h).
Taken in the same sequence, the figures for `CC(C)N1CCN(c2ccc(OCC3COC(Cn4cncn4)(c4ccc(Cl)cc4Cl)O3)cc2)CC1` (stereo not drawn) [Terconazole] were 82.44 ± 0.16% and 88.4 ± 1.1%.
On to `COC(=O)[C@H]1[C@H]2C[C@@H]3c4[nH]c5cc(OC)ccc5c4CCN3C[C@H]2C[C@@H](OC(=O)c2cc(OC)c(OC)c(OC)c2)[C@@H]1OC` [Reserpine], for which the growth yield (40 h) amounted to 107 ± 5.4% and the growth yield (72 h) worked out at 107 ± 2.8%.
Regarding `CC1=C(CC(=O)O)c2cc(F)ccc2/C1=C\c1ccc([S+](C)[O-])cc1` (stereo not drawn) [Sulindac], the growth yield (40 h) was found to be 90.1 ± 1.1% and the growth yield (72 h) worked out at 86.31 ± 0.73%.
As for `N#Cc1ccc(C(c2ccc(C#N)cc2)n2cncn2)cc1` [Letrozole], the growth yield was found to be 103 ± 1.1% (40 h) and 101.5 ± 0.42% (72 h).
Taken in the same sequence, the figures for `O=C1c2cccc(O)c2C(=O)c2c(O)cccc21` [1,8-Dihydroxyanthraquinone] were 85.8 ± 11% and 87.2 ± 8.7%.
Taken in the same sequence, the figures for `CO/N=C(\C(=O)N[C@@H]1C(=O)N2C(C(=O)OC(C)OC(C)=O)=C(COC(N)=O)CS[C@H]12)c1ccco1` (stereo partly drawn) [Cefuroxime axetil] were 97.05 ± 0.16% and 96.5 ± 1.7%.
In the case of `CC(CN(C)C)C(C)(O)Cc1ccc(Cl)cc1` (stereo not given) [Clobutinol hydrochloride], the growth yield by setting is: (40 h) 105 ± 3.5%; (72 h) 104 ± 2.5%.
Taken in the same sequence, the figures for `COC(=O)C1=C(C)NC(C)=C(C(=O)OCCN(C)Cc2ccccc2)C1c1cccc([N+](=O)[O-])c1` (stereo not given) [Nicardipine hydrochloride] were 89.4 ± 5.2% and 114 ± 7.8%.
For `OC(CCN1CCCCC1)(c1ccccc1)C1CC2C=CC1C2` (stereo not given) [Biperiden hydrochloride], the growth yield was 104 ± 2.9% (40 h) and 105 ± 1.9% (72 h).
Regarding `CC=CC1=C(C(=O)O)N2C(=O)[C@@H](NC(=O)[C@H](N)c3ccc(O)cc3)[C@H]2SC1` [Cefprozil], the growth yield came to 100 ± 1.4% (40 h) and 92.7 ± 3.1% (72 h).
On to `CC1(C)[C@@H](OC(=O)CCC(=O)O)CC[C@]2(C)[C@H]3C(=O)C=C4[C@@H]5C[C@@](C)(C(=O)O)CC[C@]5(C)CC[C@@]4(C)[C@]3(C)CC[C@@H]12` [Carbenoxolone disodium salt], for which the growth yield came out at 95 ± 4.1% (40 h) and 94.6 ± 2.1% (72 h).
In the case of `CC(=O)Nc1c(I)c(C(=O)N[C@H]2C(O)O[C@H](CO)[C@@H](O)[C@@H]2O)c(I)c(N(C)C(C)=O)c1I` (stereo not given in full) [Metrizamide], the growth yield is, setting by setting: (40 h) 102 ± 13%; (72 h) 105 ± 12%.
For `CC(=O)c1ccc2c(c1)N(CCCN(C)C)c1ccccc1S2` [Acetopromazine maleate salt], in that order: 109 ± 5.9% and 111 ± 4.1%.
For `CC(C)(C)NC[C@H](O)COc1ccccc1C1CCCC1` [Penbutolol sulfate], in that order: 109 ± 6.2% and 110 ± 5.1%.
For `CCN(CC)CCN[C@@H](C(=O)OCCC(C)C)c1ccccc1` [Camylofine chlorhydrate], in that order: 104 ± 1.8% and 102 ± 1.5%.
As for `CC(=O)NCCCS(=O)(=O)O` [Acamprosate calcium], the growth yield amounted to 98.32 ± 0.48% (40 h) and 95.9 ± 1.7% (72 h).
Take `CC1=C(C(=O)O)N2C(=O)[C@@H](NC(=O)[C@H](N)c3ccc(O)cc3)[C@H]2SC1` [Cefadroxil]: the growth yield stood at 104 ± 8.9% (40 h) and 106 ± 9.1% (72 h).
`NC[C@H]1CC[C@H](C(=O)O)CC1` [Tranexamic acid]: the growth yield is, setting by setting: (40 h) 99.75 ± 0.64%; (72 h) 102.2 ± 0.73%.
